Inconclusive results are not listed. Activity calls are given as the source filed them. Calls follow the shape of the dose curve; as a rule, active = well fitted cell-killing curve with a large enough effect; inconclusive = small, poorly fitted or top-dose-only effect, or effect the other way; inactive = no such curve, though single readings can be large or run the other way.
Assay: Quantitative High-Throughput drug screen in 47 multiple myeloma cell lines against the NCATS MIPE library collection: KMS12BM_JCRB cell viability assay (AID 1918971); also: nearly all actives have a fitted effect of over 35% in size
Details: KMS12BM myeloma viability, CellTiter-Glo ATP, 48 h; series mostly up to 45.8 µM
Summary of the method: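 We plated 500 myeloma cells per well, pinned in MIPE 4.0 compounds, and incubated for 48 hours at 37C. ATP was then quantified with CellTiter-Glo, with DMSO and media-only wells defining 100% and 0%.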
Potency is read from the fitted curve at half-maximal effect.

Structure (SMILES)	Potency
CC[C@H]1OC(=O)[C@H](C)[C@@H](O[C@H]2C[C@@](C)(OC)[C@@H](O)[C@H](C)O2)[C@H](C)[C@@H](O[C@@H]2O[C@H](C)C[C@H](N(C)C)[C@@H]2O)[C@](C)(O)C[C@@H](C)CN(C)[C@H](C)[C@@H](O)[C@]1(C)O	inactive
CCS(=O)(=O)N1CC(CC#N)(n2cc(-c3ncnc4[nH]ccc34)cn2)C1	18.7 µM (active)
CC(=O)Nc1ccc([C@H](C)C(=O)Nc2ncc(C(C)C)s2)cc1	2.35 µM (active)
O=C(N[C@@H](c1ccccc1)[C@@H]1CCCCN1)c1cccc(C(F)(F)F)c1Cl	7.43 µM (active)
CC[C@H]1OC(=O)[C@H](C)C(=O)[C@H](C)[C@@H](O[C@H]2O[C@H](C)C[C@H](N(C)C)[C@@H]2O)[C@](C)(OC)C[C@@H](C)C(=O)[C@H](C)[C@H]2N(CCCCn3cnc(-c4cccnc4)c3)C(=O)O[C@]12C	29.6 µM (active)
CN1C[C@H]2c3ccccc3Oc3ccc(Cl)cc3[C@@H]2C1	inactive
O=C1Nc2ccc(Cl)cc2C(C#CC2CC2)(C(F)(F)F)O1 (stereo not drawn)	23.5 µM (active)
CNC(=O)c1ccccc1Sc1ccc2c(C=Cc3ccccn3)n[nH]c2c1	16.6 µM (active)
CCC(=O)NC[C@H](Cc1ccc(OCCc2nc(-c3ccccc3)oc2C)cc1)NC(C)=CC(=O)c1ccc(C(F)(F)F)cc1	26.4 µM (active)
CO[C@H]1C(=O)[C@]2(C)[C@@H](OC)C[C@H]3OC[C@@]3(OC(C)=O)[C@H]2[C@H](OC(=O)c2ccccc2)[C@]2(O)C[C@H](OC(=O)[C@H](O)[C@@H](NC(=O)OC(C)(C)C)c3ccccc3)C(C)=C1C2(C)C	inactive
NC1CCC(Nc2nc(Nc3ccc(C(=O)N4CCCCC4)cc3)c3ncn(-c4cccc(F)c4)c3n2)CC1 (stereo not drawn)	inactive
O=c1cc(-c2cccc3c2Sc2ccccc2S3)oc(N2CCOCC2)c1	23.5 µM (active)
CC(C)n1cnc2c(NCCCCCCNC(=O)OC(C)(C)C)nc(NCCO)nc21	18.7 µM (active)
O=C(O)[C@H]1O[C@H](Oc2cc3oc(-c4ccccc4)cc(=O)c3c(O)c2O)[C@H](O)[C@@H](O)[C@H]1O	16.6 µM (active)

Assay: Quantitative High-Throughput drug screen in 47 multiple myeloma cell lines against the NCATS MIPE library collection: KMS12PE_JCRB cell viability assay (AID 1918972); also: nearly all actives have a fitted effect of over 30% in size
Details: KMS12PE myeloma viability, CellTiter-Glo ATP, 48 h; series mostly up to 45.8 µM
Summary of the method: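 Myeloma cells (500 per well) were exposed to MIPE 4.0 compounds by pin transfer and incubated 48 hours at 37C, 5% CO2. Viability was read as ATP by CellTiter-Glo luminescence, normalised to DMSO (100%) and media-only (0%) wells.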

Structure (SMILES)	Potency
CC[C@H]1OC(=O)[C@H](C)[C@@H](O[C@H]2C[C@@](C)(OC)[C@@H](O)[C@H](C)O2)[C@H](C)[C@@H](O[C@@H]2O[C@H](C)C[C@H](N(C)C)[C@@H]2O)[C@](C)(O)C[C@@H](C)CN(C)[C@H](C)[C@@H](O)[C@]1(C)O	inactive
CC(C(=O)O)c1ccc(-c2ccccc2)c(F)c1 (stereo not drawn)	inactive
O=C(N[C@@H](c1ccccc1)[C@@H]1CCCCN1)c1cccc(C(F)(F)F)c1Cl	23.5 µM (active)
O=c1cc(-c2ccccc2)oc2cc(O)c(O)c(O)c12	inactive
O=c1c(-c2ccc(O)cc2)coc2cc(O)ccc12	inactive
C[C@H](NC(=O)C(=O)Nc1ccccc1C(C)(C)C)C(=O)N[C@@H](CC(=O)O)C(=O)COc1c(F)c(F)cc(F)c1F	4.69 µM (active)
CCn1cc(C(=O)O)c(=O)c2ccc(C)nc21	inactive
CN1CCN(CCOc2cc(OC3CCOCC3)c3c(Nc4c(Cl)ccc5c4OCO5)ncnc3c2)CC1	14.8 µM (active)
CC1(C)CCC[C@@]2(C)[C@@H]1CC[C@@]1(C)OC(=O)C[C@H]21	14.8 µM (active)
CNC(=O)c1ccccc1Sc1ccc2c(C=Cc3ccccn3)n[nH]c2c1	1.66 µM (active)
NC(=O)c1ccc2nc(-c3ccc(Oc4ccc(Cl)cc4)cc3)[nH]c2c1	9.35 µM (active)
CC1(C)S[C@H]2[C@H](NC(=O)[C@@H](N)c3ccc(O)cc3)C(=O)N2[C@@H]1C(=O)O	4.18 µM (active)
O=C1C[C@@H](c2ccc(O)cc2)Oc2cc(O)cc(O)c21	inactive
CS(=O)c1ccc(-c2nc(-c3ccc(F)cc3)c(-c3ccncc3)[nH]2)cc1 (stereo not drawn)	21.5 µM (active)
CCC(=O)NC[C@H](Cc1ccc(OCCc2nc(-c3ccccc3)oc2C)cc1)NC(C)=CC(=O)c1ccc(C(F)(F)F)cc1	7.43 µM (active)
NC[C@@H]1O[C@@H](O[C@H]2[C@@H](O)[C@H](O[C@@H]3[C@@H](O)[C@@H](N)C[C@H](N)[C@H]3O[C@H]3O[C@H](CN)[C@@H](O)[C@@H](O)[C@H]3N)O[C@H]2CO)[C@H](N)[C@@H](O)[C@@H]1O	inactive
O=c1c(O)c(-c2ccc(O)cc2)oc2cc(O)cc(O)c12	16.6 µM (active)
CO[C@H]1C(=O)[C@]2(C)[C@@H](OC)C[C@H]3OC[C@@]3(OC(C)=O)[C@H]2[C@H](OC(=O)c2ccccc2)[C@]2(O)C[C@H](OC(=O)[C@H](O)[C@@H](NC(=O)OC(C)(C)C)c3ccccc3)C(C)=C1C2(C)C	inactive
COc1ccc2cccc(CCNC(C)=O)c2c1	inactive
C[C@@H]1CCN(C(=O)CC#N)C[C@H]1N(C)c1ncnc2[nH]ccc12	inactive
NC1CCC(Nc2nc(Nc3ccc(C(=O)N4CCCCC4)cc3)c3ncn(-c4cccc(F)c4)c3n2)CC1 (stereo not drawn)	inactive
CC(C)C[C@H](CC(=O)O)C(=O)N[C@@H](Cc1c[nH]c2ccccc12)C(=O)N[C@@H](C)c1ccccc1	inactive
COc1cc(NC(=O)c2ccc(-c3ccc(Cl)cc3)o2)cc(OC)c1	20.9 µM (active)
O=c1cc(-c2cccc3c2Sc2ccccc2S3)oc(N2CCOCC2)c1	16.6 µM (active)
CO[C@H]1C=CO[C@@]2(C)Oc3c(C)c(O)c4c(O)c(c5c(c4c3C2=O)NC2(CCN(CC(C)C)CC2)N=5)=NC(=O)C(C)=CC=C[C@H](C)[C@H](O)[C@@H](C)[C@@H](O)[C@@H](C)[C@H](OC(C)=O)[C@H]1C	11.8 µM (active)
O=C(O)c1ccccc1C(=O)Nc1ccc(-c2ccccc2)cc1	inactive
Cc1ccc(C(C)(O)c2nc3ccccc3s2)c(C)c1 (stereo not drawn)	inactive
NC(CO)(CO)CCc1ccc(Sc2cccc(OCc3ccccc3)c2)cc1Cl	9.35 µM (active)
O=C(O)[C@H]1O[C@H](Oc2cc3oc(-c4ccccc4)cc(=O)c3c(O)c2O)[C@H](O)[C@@H](O)[C@H]1O	inactive

From PubChem BioAssay (NCATS)
